# A549 viability = A549 cytotoxicity, counter-screen for Nrf2 inhibitors. 390,000 tested, 0.16% active. A549 ARE-Fluc cells, CellTiter-Fluor viability, 18-24 h. Potency, µM (highest dose often 46 µM), for inactives: at the top dose activity change, negative = cytotoxicity, actives largely listed as inhibitors; note: % is set by controls: 0 for no effect and ±100 for the full control effect
#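 Cytotoxicity counterscreen: CellTiter-Fluor fluorescence was measured in A549 ARE_Fluc cells after 18-24 h of compound exposure in a concentration series. The subsequent BugLite luminescent read reports ARE-luciferase activity.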
# ELG1 repair inh = inhibitors of ELG1-dependent DNA repair in HEK293T cells; HEK293T ELG1-luciferase reporter, luminescence, 16 h; DNA damage induced by 5-fluorouridine; AID 504467; 330,000 tested, 2.3% active; Potency, µM (titrated, usually from 46.1 µM), for inactives: top-dose activity change, negative = inhibition, actives largely listed as inhibitors; note: % is set by controls: 0 for no effect and ±100 for the full control effect; nearly all actives have a fitted effect of over 55% in size
#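 In this reporter screen, reduction of luminescence relative to DMSO vehicle indicated activity. Compounds and 5-fluorouridine were added together to 2,000 cells per well, incubated for 16 hr at 37 °C, then developed with ONE-Glo.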
# Nrf2 activator = activators of Nrf2 (ARE) signaling; AREc32 ARE-luciferase reporter (MCF7-derived line), luminescence, 24 h; Potency, µM (titrated, usually from 46.1 µM), without a hit: at the top dose activation, actives largely listed as activators; 410,000 tested, 0.31% active; AID 624171; note: % of control where 0% means no effect; nearly all actives have a fitted effect of over 65% in size
#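 ARE-driven firefly luciferase activity in AREc32 cells measured after a 24 hr compound exposure at 37 deg C, using Steady-Glo reagent and a 30 min room-temperature hold.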
# Nrf2 inh = blocks Nrf2 signaling; A549 ARE-Fluc reporter, luciferase luminescence, 18-24 h; Potency, µM (doses to about 46 µM), without a hit: at the highest dose activity change, negative = inhibition, actives largely listed as inhibitors; 360,000 tested, 2.1% active; note: % is set by controls: 0 for no effect and ±100 for the full control effect; nearly all actives have a fitted effect of over 60% in size
#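 Quantitative HTS in A549 cells stably bearing an antioxidant response element-firefly luciferase construct. Inhibition of Nrf2-driven transcription was scored by luminescence after 18-24 h of compound exposure at 37 °C.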
# Starred values were filed as active, the others as inactive; ? = inconclusive; nt = no result shown; [ ] = another dose, or the depositor's remark. Sampled rows, rich in hits. Any-hit rate of the full collection: about 3.7%. Calls come from the whole dose curve; as a rule, active = well fitted curve in the direction sought with a large enough effect; inconclusive = small, poorly fitted or top-dose-only effect, or another doubt; inactive = no such curve, though single readings can be large; an effect the other way counts as inactive or inconclusive. Potency is the fitted concentration of half-maximal effect.
SMILES,A549 viability,ELG1 repair inh,Nrf2 activator,Nrf2 inh
CCOc1ccc(-n2c(C)c(C(=O)O)c3cc(OC)ccc32)cc1,3.5%,?,0.1%,14.3%
CN(C)S(=O)(=O)c1cccc(N=C2NN=C(c3ccccc3)CS2)c1,?,?,11.0%,?
Cc1ccc(-n2nnnc2SCC(=O)Nc2cccc(NC(=O)c3ccco3)c2)cc1C,-1.6%,?,2.2%,?
O=C(Nc1ccc([N+](=O)[O-])cc1)Nc1ccc(N2CCOCC2)c2nonc12,2.7%,-9.6%,0.0%,2.9%
O=C(N/N=C1\CC(c2ccccc2)Oc2ccccc21)c1ccc(O)cc1 (stereo not drawn),-1.3%,18.3µM*,3.0%,-0.5%
Cc1ccc(NC(=O)CN(C)C(=O)c2cc(-c3ccco3)nc3ccccc23)cc1,-6.3%,13µM*,20.5%,?
Nc1ccccc1N1C(=O)c2cccc3cccc(c23)C1=O,-1.9%,nt,8.91µM*,?
CCc1cc2c(=O)c(-c3nc4ccccc4[nH]3)coc2c(CN2CCCCC2)c1O,2.0%,?,0.0%,2.4%
Cc1ccc(C)c(NC(=S)NC(NC(=O)Cc2cccc3ccccc23)C(Cl)(Cl)Cl)c1 (stereo not drawn),20.6µM*,?,24.6%,20.6µM*
Cc1sc2ncnc(N3CCN(C(=O)c4ccco4)CC3)c2c1C,-5.2%,11.6µM*,2.6%,?
CC1CCC2(CC1)NC(=O)N(CC(=O)c1ccc(Cl)s1)C2=O (stereo not drawn),-1.6%,13.6%,0.1%,21.0%
CC(C)c1nc2oc3c(NCc4cccnc4)ncnc3c2c2c1CCC2,8.8%,8.2µM*,-0.6%,3.8%
CCOC(=O)c1c(C2CC2)csc1NC(=O)COC(=O)c1cc(OC)c(OC)cc1[N+](=O)[O-],9.2%,13µM*,0.1%,0.5%
O=C(Cc1ccccc1F)NC1CCCN(Cc2ccc(Cl)cc2)C1 (stereo not drawn),0.1%,4.2%,0.2%,3.2%
Cc1cccc(N2N=C(C(=O)O)CCC2=O)c1,0.6%,-6.2%,-0.1%,2.8%
COc1cc(/C=C(\C#N)c2nc3ccccc3s2)cc([N+](=O)[O-])c1O,20.6µM*,?,0.6%,?
COc1ccc(C2CC(C(F)(F)F)n3ncc(C(=O)Nc4cccc(O)c4)c3N2)cc1OC (stereo not drawn),-10.4%,14.6µM*,-0.7%,-23.0%
O=C(COC(=O)c1ccccn1)NC(=O)c1ccccc1,1.1%,25.6%,-0.1%,-1.5%
COc1cc(NC(=O)c2c(F)cccc2F)nc(OC)n1,15.3%,?,3.1%,nt
CCCC(=O)Nc1nnc(-c2ccc(Cl)s2)o1,2.7%,14.5%,0.9%,10.2%
Cc1cc2oc(=O)cc(CSc3nnc(C)n3N)c2cc1C(C)C,22.7%,7.3%,-0.1%,nt
C/C(=N/NC(=O)CN(c1ccccc1)S(=O)(=O)c1ccccc1)c1ccccc1O,-2.5%,13µM*,-1.9%,?
CCN(CCNC(=O)C1CCN(Cc2nc(-c3ccc(Cl)cc3)oc2C)CC1)c1ccccc1,-19.4%,16.4µM*,-2.5%,-23.2%
O=S1(=O)N=C(Oc2ccccc2-c2ccccc2)c2ccccc21,-4.7%,nt,nt,6.7%
CCOc1ccccc1NC(=O)C1CCN(S(=O)(=O)Cc2ccccc2)CC1,-1.1%,nt,-0.2%,23.1µM*
SMILES,A549 viability,ELG1 repair inh,Nrf2 activator,Nrf2 inh
CCc1cccc(NC(=O)Cn2c(C(=O)OC)cc3occc32)c1,-2.5%,nt,1.1%,4.6%
CC(C)(C)OC(=O)NCCCCCc1cn([C@@H](CO)C(=O)NCCCCCCCCCCC(=O)N2CCN(C(=O)OC(C)(C)C)CC2)nn1,?,3.16µM*,-3.3%,7.31µM*
CC(=O)N1CCCc2cc(S(=O)(=O)Nc3ccc(OC(F)(F)F)cc3)ccc21,-13.8%,nt,6.4%,nt
CN(Cc1ccccc1)c1ncnc2[nH]ncc12,2.6%,nt,-0.2%,-16.4%
COc1cc(Cl)c(NC(=O)CN(C)S(=O)(=O)c2ccc3[nH]c4c(c3c2)CCCC4)c(OC)c1,-0.9%,nt,6.5%,23.1µM*
CC(=O)Nc1nc2ccccc2n1Cc1ccccc1,-13.2%,33.8%,-0.5%,1.1%
CCNc1nc(C#N)nc2c1ncn2-c1cccc(Cl)c1,-14.9%,nt,nt,?
CCCn1nc(C(=O)NC2CCCc3ccccc32)c2ccccc2c1=O (stereo not drawn),-16.1%,16.4µM*,2.8%,?
CCCCN1C(=O)c2[nH]nc(-c3ccccc3O)c2C1c1ccc(OCc2ccccc2)cc1 (stereo not drawn),?,nt,2.0%,14.6µM*
CC(=O)N1c2ccc(S(=O)(=O)NCCC(=O)Nc3ccc(OC(F)(F)F)cc3)cc2CC1C (stereo not drawn),-7.3%,?,2.3%,18.4µM*
Cc1ccc(C)c(N2CCN(C(=O)CCc3nc(-c4ccccc4C(F)(F)F)no3)CC2)c1,-4.0%,?,4.6%,-1.2%
CC(C)N=C(N)N=C(N)Nc1ccc(Cl)cc1,-4.2%,3.3%,6.8%,0.6%
COc1ccc(OC)c(NC(=O)CSc2nc3n[nH]c(C)c3c(=N)n2-c2cccc(Cl)c2C)c1,?,?,4.7%,16.4µM*
COc1ccccc1-c1noc(-c2cc(OC)c(OC)c(OC)c2)n1,6.2%,11.6µM*,5.0%,?
COc1ccc(NC(=O)c2cc3c(Cl)nc4ccccc4c3s2)c(OC)c1,0.1%,12.2%,-0.2%,1.7%
Cc1nc(C(=O)NCCC(C)C)sc1C1(C)CC(c2ccccc2)=NO1 (stereo not drawn),-1.3%,13µM*,0.8%,-10.3%
NC(=O)CSc1nc2scc(-c3ccc(Cl)cc3)c2c(=O)n1Cc1ccccc1,0.0%,16.4µM*,-0.2%,16.7%
O=C(c1ccc(S(=O)(=O)Nc2cccc(C(F)(F)F)c2)cc1)N1CCOCC1,-3.5%,-8.3%,-0.2%,?
CCCCOC(=O)C(C#N)c1nc2ccccc2nc1N1CCOCC1 (stereo not drawn),-27.3%,20.6µM*,0.0%,nt
Nc1nc(N)nc(-c2cc(F)ccc2O)n1,-24.3%,-14.2%,-4.5%,?
COc1ccc(CCNC(=O)CCc2c(C)nc3c4cccnc4nn3c2C)cc1OC,-1.6%,nt,-0.3%,-1.5%
COc1cc(OC)cc(-c2oc(=O)c3cc(OC)c(OC)cc3c2C#CCCO)c1,-0.7%,?,-0.9%,7.9%
CC(=O)N1c2ccc(S(=O)(=O)N3CCC(C(=O)Nc4cccc(C)c4)CC3)cc2CC1C (stereo not drawn),-3.4%,29.1µM*,-0.3%,?
OC(COc1ccccc1)CSc1ncn[nH]1 (stereo not drawn),-4.5%,11.3%,-0.4%,nt

# High-throughput results deposited in PubChem by National Center for Advancing Translational Sciences (NCATS).
